Screening results as filed in PubChem.
The sample as a whole holds a higher share of hits than the screen did.
AMPAR-TARP mod = modulates AMPAR-stargazin complexes; 40,000 tested, 3.5% active; O88602+P19491; HEK293 GluA2+stargazin, membrane potential dye (FDSS), glutamate EC50; hits were called plate by plate, in both directions; calls only at 30 µM;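 active means any of four per-well response measures lying three or more SD from its plate-wide compound average, in either direction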
GIRK2 activator = Activates human GIRK2-containing potassium channels; P48051; 34,000 tested, under 10 active; HEK293 GIRK2/NPY4 cells, thallium flux fluorescence; activation (% efficacy), % for hits at 37.5 µM;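 active means primary screen hit, no activity in plain HEK293 cells, and in GIRK2-only cells above 5% efficacy rising with concentration; inactive means the rest, including fluorescent compounds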;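 further: efficacy is normalized control-subtracted fluorescence 15 s after thallium addition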
Target sequence (P48051 whole entry, looked up): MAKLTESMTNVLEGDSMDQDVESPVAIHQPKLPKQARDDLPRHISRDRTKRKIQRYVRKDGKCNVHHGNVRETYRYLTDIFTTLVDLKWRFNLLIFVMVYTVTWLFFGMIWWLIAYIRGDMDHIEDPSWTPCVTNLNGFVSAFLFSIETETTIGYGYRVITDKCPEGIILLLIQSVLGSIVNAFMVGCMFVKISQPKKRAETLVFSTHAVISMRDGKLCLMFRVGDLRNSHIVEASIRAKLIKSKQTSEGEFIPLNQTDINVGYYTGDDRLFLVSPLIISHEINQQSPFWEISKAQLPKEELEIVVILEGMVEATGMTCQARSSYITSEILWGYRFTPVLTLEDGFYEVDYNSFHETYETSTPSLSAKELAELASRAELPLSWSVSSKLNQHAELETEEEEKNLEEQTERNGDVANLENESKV
An asterisk follows results filed as active; i = inactive; x = not tested or not shown; + = active, no number.

SMILES | AMPAR-TARP mod | GIRK2 activator
O=C(NCCC(O)c1cccs1)C1(c2ccc(Cl)cc2)CCCC1 (configuration not stated) | + | i
O=C(c1ccc(Cl)cc1Cl)N1CCOC(c2ccccc2)C1 (configuration not stated) | x | i
CCOc1ccccc1NC(=O)Nc1nnc(-c2cccc(S(=O)(=O)C(C)C)c2)o1 | i | i
CCOc1ccc(S(=O)(=O)N2CCCC(C)C2)c2ccccc12 (configuration not stated) | i | x
Cc1cc(C)c2c(n1)nn1c(NCCN3CCOCC3)cc(C)nc21 | + | i
CCCNC(=O)Cn1nc2c(c1NC(=O)C1(c3ccc(Cl)cc3)CCCC1)CSC2 | i | i
Cc1nc2ccc(Cl)cn2c(=O)c1NC(=O)Nc1cccs1 | i | i
O=C(Nc1cccc(C(F)(F)F)c1)c1cc(-c2ccccc2)nc2ccccc12 | i | x
CCS(=O)(=O)N1CCCc2cc(NC(=O)Nc3ccccc3OC)ccc21 | i | i
Cc1cc(C(C)(C)C)cc(S(=O)(=O)Nc2ccc(O)cc2)c1C | i | x
CC(C)n1c(=O)c2nscc2n(CC(=O)Nc2ccc3c(c2)OCCO3)c1=O | i | i
COc1cc(/C=C/c2ccc3cccc(O)c3n2)ccc1OCc1ccccc1 | i | x
Cc1ccccc1-c1cc2c(=O)n(Cc3nc(-c4ccccc4Br)no3)ccn2n1 | i | i
NS(=O)(=O)c1ccc(NS(=O)(=O)c2ccc(NC(=O)C3CCCCC3)cc2)cc1 | i | i
COc1ccc(CCNC(=O)Cn2ncn3nc4c(c3c2=O)CCCC4)cc1OC | x | i
CN(C)CCNC(=O)C(=O)Nc1ccc([N+](=O)[O-])cc1 | i | x
O=S(=O)(c1ccccc1Cl)N1CCN(c2ccc(Nc3ccccn3)nn2)CC1 | i | i
O=C(c1cccc(Oc2ncccn2)c1)N1CCOCC1 | x | i
COC(=O)CC1C(=O)NCCN1C(=S)NC(=O)c1ccc(OC)c(I)c1 (configuration not stated) | i | x
CCOc1ccc(-c2ccc(N3CCN(C(=O)c4ccc(Br)o4)CC3)nn2)cc1 | i | i
COc1ccc(Cl)cc1NC(=O)Nc1cc(N2CCCS2(=O)=O)ccc1OC | + | i
CC(=O)c1ccccc1OC(=O)c1ccc(C)c(Br)c1 | i | x
CCOc1ccc(NC(=O)Cn2cc(OC)c(=O)cc2CSc2nc(C)cs2)cc1 | i | i
CN1C2=C(C(=O)CC(C)(C)C2)C(c2cc(Br)ccc2O)C2=C1CC(C)(C)CC2=O | + | x
CN(C)S(=O)(=O)c1ccc(C(=O)Nc2nnc(-c3ccc(Br)s3)o2)cc1 | i | i
SMILES | AMPAR-TARP mod | GIRK2 activator
Cc1cccc(Cn2c(C3CC(=O)N(C(C)(C)C)C3)nc3ccccc32)c1 (configuration not stated) | + | x
CC(C)C(=O)N1CCCc2cc(NC(=O)c3cccc(Cl)c3)ccc21 | i | x
COc1cccc(OCCOCC(O)CN2CCN(c3ccccc3F)CC2)c1 (configuration not stated) | + | x
CCN(CC)c1ccc(N2CCN(S(=O)(=O)c3ccc4ccccc4c3)CC2)nn1 | i | i
COc1ccc(C(CNC(=O)c2cccc([N+](=O)[O-])c2C)N2CCOCC2)cc1 (configuration not stated) | + | x
Cn1c(=O)c2c(SCC(=O)N3CCOCC3)ccnc2n(C)c1=O | + | x
CC1CCN(CC(O)COCCOc2ccc(C(C)C)cc2)CC1 (configuration not stated) | x | i
COc1ccc(-c2ccc(N3CCC(C(=O)NC4CC4)CC3)nn2)cc1 | + | i
O=C(/C=C/c1cccs1)NCC1CCN(C(=O)c2cc3ccccc3o2)CC1 | + | i
Cc1ccnc(C(=O)Nc2ccc(Nc3cc(N4CCOCC4)nc(C)n3)cc2)n1 | x | i
O=C(NCCn1nc(-n2cccn2)ccc1=O)C1(c2ccccc2)CCOCC1 | x | i
CCOc1ccc2ccccc2c1C(=O)NCCOc1ccccc1 | + | i
O=C(NCCn1nc(-n2cccn2)ccc1=O)c1ccc(Br)o1 | x | i
COc1ccc(CNC(=O)C(=O)Nc2ccc3c(c2)N(C(=O)C(C)C)CCC3)cc1 | i | i
COc1ccc2nc(N3CC(C(=O)Nc4ccc(C(N)=O)cc4)C3)sc2c1 | i | i
CC1CCN(c2ccc(N3CCN(C(=O)c4cccs4)CC3)nn2)CC1 | i | i
O=S(=O)(Cc1ccc(F)cc1)NCC#CCN1CCc2ccccc2C1 | i | i
O=C(c1ccc(Br)o1)N(C(=O)N1CCCCC1)c1ccc(Cl)cc1 | + | x
COc1c2c(cc3c1C(CC(=O)c1ccccc1)N(C)CC3)OCO2 (configuration not stated) | + | x
O=S(=O)(NCC1CCN(C2CCCC2)CC1)c1cc(Cl)ccc1Cl | i | i
Cc1nnc(NC(=O)Cc2csc(Nc3ccccc3)n2)s1 | + | i
COc1ccccc1C(=O)NCCNc1ccc(Nc2cccc(C)n2)nn1 | x | i
CC(=O)N1N=C(c2ccccc2NS(C)(=O)=O)CC1c1ccco1 (configuration not stated) | i | i
